# In PubChem BioAssay AID651871 (Sanford-Burnham Center for Chemical Genomics, 2012):
# Test system: HL-1
# Assay: cardiomyocyte survival under oxidative or metabolic stress – cell-based, panel, H9c2 and HL-1, ATP luminescence, set 2, SAR follow-up (AID 651871);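 note: cells exposed to stressor for 2 h before ATP readout; reference of the scale not given here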
# Conditions: H9c2/HL-1 cardiomyocytes, 2-deoxyglucose stress, with 2-deoxyglucose, run 2, at 19.8 µM (top of the series)
smiles,measurement,value
COc1ccc2c(c1OC)C(=O)N1c3ccccc3C(=O)N(Cc3cccc(Cl)c3Cl)C21 (stereo unspecified),activity (protection/inhibition),23.7%
